{
  "source": "ChEMBL document CHEMBL4513216",
  "about": "“Probing the Open Global Health Chemical Diversity Library for Multistage-Active Starting Points for Next-Generation Antimalarials” (ACS Infect Dis, 2020)",
  "note": "In all, about 69,000 compounds went through this assay and about 8,600 (12%) showed an effect of 50% or more. For the sample, strong results were picked, then their nearest neighbours and some compounds at random.",
  "data": [
    {"test_system": "Plasmodium berghei", "assay": "Screen against P. berghei liver stage (PbLuc), transformed with Luciferase, at 10uM", "type": "functional, HepG2", "settings": "tested at 10 uM", "units": {"INHIBITION": "%"}, "values": [
      {"smiles": "CCOc1ccc(C(=O)N2C[C@@H]3CC[C@H]2CN(C)C3)cc1OCC", "INHIBITION": 28},
      {"smiles": "OC1(CNCc2noc(Cc3ccccc3)n2)CCCNC1", "note": "(configuration not stated)", "INHIBITION": 26},
      {"smiles": "CC(C)Nc1nc2c(s1)C(=O)CN(C)C2", "INHIBITION": 35.2},
      {"smiles": "Cc1ccoc1C(=O)N1CCO[C@H]2[C@H](OCCN(C)C)CC[C@@H]21", "INHIBITION": 22.4},
      {"smiles": "CNCC(=O)N1CCCC1c1n[nH]cc1-c1ccccc1F", "note": "(configuration not stated)", "INHIBITION": -16},
      {"smiles": "O=C1CC(c2ccc3c(c2)OCO3)c2cn[nH]c2N1", "note": "(configuration not stated)", "INHIBITION": 6},
      {"smiles": "Cc1cc(NC(C)c2nncn2C2CCCC2)n2nc(C)cc2n1", "note": "(configuration not stated)", "INHIBITION": 35.8},
      {"smiles": "CC(C)C(O)CNC(=O)Nc1cnn(Cc2ccccc2)c1", "note": "(configuration not stated)", "INHIBITION": 4.82},
      {"smiles": "CC(=O)NCC(=O)N1CCC2(CC1)NC(=O)CC2c1cnn(C)c1", "note": "(configuration not stated)", "INHIBITION": 43.1},
      {"smiles": "O=C1[C@@H]2CCN(Cc3ccncc3)C[C@@H]2OCCN1c1ccccc1", "INHIBITION": 55.2},
      {"smiles": "CCc1ccc(CCC(=O)N2CCC(=O)Nc3cccnc32)cc1", "INHIBITION": 70.3},
      {"smiles": "CCC(NC(=O)C1CCN(S(C)(=O)=O)CC1)c1ccc(C)c(C)c1", "note": "(configuration not stated)", "INHIBITION": 58.5},
      {"smiles": "CC(NC(=O)N1CCNC(=O)CC1)c1ccc(C(F)(F)F)cc1", "note": "(configuration not stated)", "INHIBITION": 48.2},
      {"smiles": "CCCc1nc(CN2CCN(CC(O)c3ccccc3)CC2)no1", "note": "(configuration not stated)", "INHIBITION": 34.5},
      {"smiles": "O=C(C1CCOCC1)N1CCO[C@H]2[C@H](Oc3cccnc3)CC[C@@H]21", "INHIBITION": 10},
      {"smiles": "c1cncc(CN2CC[C@H]3O[C@@H](COCC4CC4)CC[C@H]32)c1", "INHIBITION": 44.9},
      {"smiles": "Cc1ncncc1-c1ccnc(N(C)C)n1", "INHIBITION": 4.08},
      {"smiles": "Cc1cc(N(C)C)nc(C2COCCN2Cc2nccn2C)n1", "note": "(configuration not stated)", "INHIBITION": 20.6},
      {"smiles": "C/C=C(\\C)CN1C[C@H](c2cccc(OC)c2)[C@@H](N)C1", "INHIBITION": -0.273},
      {"smiles": "Cc1nonc1OCCNC(=O)COc1ccc(F)cc1F", "INHIBITION": 7.92},
      {"smiles": "Cc1nccn1CCC(=O)N1CCCN(CCCc2ccccc2)CC1", "INHIBITION": 51.5},
      {"smiles": "OC1(Cn2ccc3ncccc32)CCN(Cc2cccs2)CC1", "INHIBITION": 64.1},
      {"smiles": "COCCN1CCOCC12CCN(Cc1ccn(C)n1)CC2", "INHIBITION": 34.6},
      {"smiles": "c1ccc2ncc(CC3CNCCOC3)cc2c1", "note": "(configuration not stated)", "INHIBITION": 3.48},
      {"smiles": "Cc1cc(C)c(CNC(=O)NC2COc3ccccc3C2)c(=O)[nH]1", "note": "(configuration not stated)", "INHIBITION": 10.6},
      {"smiles": "Cc1noc([C@@H]2C[C@H]3CN(Cc4ccc5c(c4)OCO5)C[C@H]3O2)n1", "INHIBITION": 42.1},
      {"smiles": "Cc1cnc(N2CCc3cc(C(=O)O)c(N(C)C)nc3CC2)nc1", "INHIBITION": 31.2},
      {"smiles": "Cc1cc(CN(C)C(C(=O)O)c2cccc(C(F)(F)F)c2)on1", "note": "(configuration not stated)", "INHIBITION": -21.2},
      {"smiles": "COc1cc(N2C[C@H]3CN(CCN4CCCC4)C(=O)[C@H]3C2)ncn1", "INHIBITION": 17.2},
      {"smiles": "Cc1noc([C@H]2C[C@H]3CN(C(=O)Cc4ccsc4)CC[C@H]3O2)n1", "INHIBITION": -14.1},
      {"smiles": "CN(C)Cc1nc(C(=O)N2CCCC(COc3ccc(F)cc3)C2)cs1", "note": "(configuration not stated)", "INHIBITION": 15.7},
      {"smiles": "Cn1ccnc1CN1CCCN(C(=O)CC(C2CC2)C2CC2)CC1", "INHIBITION": 50.3},
      {"smiles": "Cc1cccnc1C(Nc1nccc(C2CCCC2)n1)C1CC1", "note": "(configuration not stated)", "INHIBITION": 0.164},
      {"smiles": "Cc1cc(CN2CCCC(CNC(=O)Cn3cccn3)C2)oc1C", "note": "(configuration not stated)", "INHIBITION": 57.6},
      {"smiles": "Cc1noc(C)c1CN1CC[C@H]2C[C@H](c3ccncn3)O[C@@H]2C1", "INHIBITION": 34.6},
      {"smiles": "Cc1oncc1C(=O)N1C[C@H]2CCCC(N(C)Cc3cccs3)[C@H]2C1", "note": "(some centres not stated)", "INHIBITION": 21.6},
      {"smiles": "Fc1ccc(OC2CCN(Cc3nnc(-c4ccco4)o3)CC2)cc1", "INHIBITION": -53.1},
      {"smiles": "Cc1cc(C)nc(N2CCN(C(=O)c3ccc(C4CCCO4)s3)CC2)n1", "note": "(configuration not stated)", "INHIBITION": 36.8},
      {"smiles": "Cc1nccn1-c1nccnc1C1CCN(Cc2ccc(F)cc2)CC1", "INHIBITION": 71.1},
      {"smiles": "CC(C)Nc1nc(O)cc(C2CC(=O)N(C3CCCCC3)C2)n1", "note": "(configuration not stated)", "INHIBITION": -23.245},
      {"smiles": "CN(Cc1ccc(CCC(C)(C)O)cc1)Cc1cccc(O)c1", "INHIBITION": 22.5},
      {"smiles": "CCC(Nc1cccc(OC)c1)C(=O)NCc1nc(C)cc(=O)[nH]1", "note": "(configuration not stated)", "INHIBITION": 36.4},
      {"smiles": "CCS(=O)(=O)N1CCC2(CN(c3ccsc3)C(=O)CN2C)C1", "note": "(configuration not stated)", "INHIBITION": 1.9},
      {"smiles": "Cc1nc(C)n(CC2CN(CC(=O)Nc3ccncc3)CCO2)n1", "note": "(configuration not stated)", "INHIBITION": 64.1},
      {"smiles": "CCN1CCOCC12CCN(c1nccs1)CC2", "INHIBITION": 54.8},
      {"smiles": "O=C(CCc1ccsc1)Nc1ccnn1C1CCS(=O)(=O)C1", "note": "(configuration not stated)", "INHIBITION": 54.3},
      {"smiles": "CN(C)C(C(=O)NCc1cc(C(C)(C)C)n[nH]1)c1ccc(F)cc1", "note": "(configuration not stated)", "INHIBITION": 50.2},
      {"smiles": "COc1cc(NC(=O)N(C)CCC2CC2)ncn1", "INHIBITION": 4.82},
      {"smiles": "Cc1ccc(C(=O)NCC2CCN(Cc3ccccc3C#N)C2)cn1", "note": "(configuration not stated)", "INHIBITION": 58.6},
      {"smiles": "O=C(N[C@@H]1CC[C@@H](N2CCOCC2)[C@@H]1O)c1cnn2cccnc12", "INHIBITION": 38.8},
      {"smiles": "O=S1(=O)NC(c2ccnc(N3CCCC3)n2)=Nc2ccccc21", "INHIBITION": 33.2},
      {"smiles": "O=C(CNc1cc(-c2ccccc2)nc2ccnn12)NC1CC1", "INHIBITION": -35},
      {"smiles": "Cc1noc(C)c1C1CCCN1C(=O)c1cn2ccsc2n1", "note": "(configuration not stated)", "INHIBITION": 12.9},
      {"smiles": "OC(CN1CCCCCCC1)c1ccc(OC(F)(F)F)cc1", "note": "(configuration not stated)", "INHIBITION": 19.2},
      {"smiles": "CC(C)(NS(C)(=O)=O)c1nc(-c2cccc(Cl)c2)no1", "INHIBITION": -4.83},
      {"smiles": "COCCN1CC[C@H]2CN(c3cc(OC)ncn3)C[C@@H]2C1=O", "INHIBITION": 54.1},
      {"smiles": "Cc1nc(NCc2nonc2C)cc(C(C)Cn2nc(C)c(C)c2C)n1", "note": "(configuration not stated)", "INHIBITION": 43.8}
    ]}
  ]
}
